Measured values reported in the supplement of paper PMC11624193, “Coupling cellular drug-target engagement to downstream pharmacology with CeTEAM” (Nature Communications, 2024).
Structures can show the parent of a compound that is named as a salt.

Target: PARP1 L713F-nLuc biosensor (HCT116) (UniProt P09874)
Test: PARP1 L713F-nLuc/akaLuc ratio relative to DMSO control (biosensor stabilization) (fold change); higher = more PARP1 biosensor stabilization (target engagement / stabilizer), active = hit call of the paper
Conditions: stock concentration (mM; final µM = stock mM x 1): 10; 24 h;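 active = log2 fold change beyond 2 SD from the library mean after excluding viability outliers; inactive = within 2 SD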

PARP1 L713F-nLuc biosensor (HCT116), sequence (P09874 whole entry L713F, looked up): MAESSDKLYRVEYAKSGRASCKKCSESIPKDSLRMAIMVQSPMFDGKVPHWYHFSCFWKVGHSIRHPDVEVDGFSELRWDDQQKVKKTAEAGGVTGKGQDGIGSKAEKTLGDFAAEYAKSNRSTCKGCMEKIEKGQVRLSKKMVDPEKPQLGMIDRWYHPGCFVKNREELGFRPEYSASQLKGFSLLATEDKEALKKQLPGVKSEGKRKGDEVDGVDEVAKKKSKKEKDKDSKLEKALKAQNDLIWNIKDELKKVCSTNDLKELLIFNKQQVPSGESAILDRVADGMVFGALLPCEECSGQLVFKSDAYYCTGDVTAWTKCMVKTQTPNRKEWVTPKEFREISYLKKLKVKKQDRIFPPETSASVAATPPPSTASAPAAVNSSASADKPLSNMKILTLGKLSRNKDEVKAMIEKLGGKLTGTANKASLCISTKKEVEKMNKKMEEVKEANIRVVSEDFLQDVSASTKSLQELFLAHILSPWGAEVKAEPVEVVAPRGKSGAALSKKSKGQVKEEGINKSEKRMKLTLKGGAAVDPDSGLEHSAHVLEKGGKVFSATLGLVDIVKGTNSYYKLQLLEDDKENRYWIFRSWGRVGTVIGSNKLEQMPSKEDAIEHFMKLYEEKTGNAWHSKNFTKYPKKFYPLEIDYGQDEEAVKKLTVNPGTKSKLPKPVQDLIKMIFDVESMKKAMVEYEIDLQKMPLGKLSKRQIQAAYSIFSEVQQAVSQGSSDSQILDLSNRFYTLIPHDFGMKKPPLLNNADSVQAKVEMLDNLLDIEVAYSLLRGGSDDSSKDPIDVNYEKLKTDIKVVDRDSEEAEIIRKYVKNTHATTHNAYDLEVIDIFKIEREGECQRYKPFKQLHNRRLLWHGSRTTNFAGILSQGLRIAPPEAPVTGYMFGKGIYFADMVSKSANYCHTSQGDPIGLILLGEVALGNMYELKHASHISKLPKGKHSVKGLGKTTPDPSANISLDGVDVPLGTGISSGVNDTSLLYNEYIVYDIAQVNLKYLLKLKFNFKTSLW

Row | SMILES | PARP1 L713F-nLuc/akaLuc ratio
1 | CN(C)NC(=O)CCC(=O)O [Daminozide] | 0.786 (inactive)
2 | Cn1cc(C2=C(c3cn(C4CCN(Cc5ccccn5)CC4)c4ccccc34)C(=O)NC2=O)c2ccccc21 [Enzastaurin] | 0.72 (inactive)
3 | COc1cc(C)[nH]c(=O)c1CNC(=O)c1c(C)n([C@H](C)C2CCOCC2)c2ccccc12 | 0.857 (inactive)
4 | CC(=O)O[C@H]1[C@H]2[C@@H](OC(=O)Cc3ccccc3)[C@@H](C)C[C@]2(OC(C)=O)C(=O)/C(C)=C/[C@@H]2[C@H](CC[C@@]13CO3)C2(C)C [Euphorbiasteroid] | 0.646 (inactive)
5 | CCC1(c2ccc(N)cc2)CCC(=O)NC1=O (stereo not drawn) [Aminoglutethimide] | 0.862 (inactive)
6 | N[C@@H](CNC(=O)C(=O)O)C(=O)O [Dencichine] | 1.45 (inactive)
7 | c1cncc(C2Nc3ccccc3-n3cccc32)c1 (stereo not drawn) | 0.887 (inactive)
8 | CC(C)=CCCC1=CC(=O)c2c(O)ccc(O)c2C1=O [Deoxyshikonin] | 0.834 (inactive)
9 | C[C@H](CCC(=O)O)C[C@H](C)C[C@H](C)C(=O)/C=C(\O)[C@H](C)C[C@H](C)C/C=C/[C@@H](C)[C@@H](O)[C@@H](C)[C@@H](O)C[C@@H]1CC[C@@](C)([C@H]2CC[C@@](C)([C@@H](C)O)O2)O1 [Ionomycin (calcium)] | 0.727 (inactive)
10 | C=C1C[C@@H]2[C@H](CC[C@]3(C)C(=O)CC[C@@H]23)[C@@]2(C)C=CC(=O)C=C12 [Exemestane] | 1 (inactive)
11 | CCN1CCN(C(=O)Cc2ccc(Nc3ncc(F)c(Nc4ccc(C(=O)Nc5ccccc5Cl)cc4)n3)cc2)CC1 | 1.15 (inactive)
12 | CC[C@@]1(O)C(=O)OCc2c1cc1n(c2=O)Cc2cc3ccccc3nc2-1 [Camptothecin] | 0.495 (inactive)
13 | CC[C@@H](C(N)=O)N1CCCC1=O [Levetiracetam] | 1.19 (inactive)
14 | COc1cc(C(=O)N2CC[C@@H](O)[C@@H](N)C2)cc2nc(-c3cc4ccccc4n3CC3CC3)n(C)c12 [GSK484 (hydrochloride)] | 1.09 (inactive)
15 | O=C(O)CNC(=O)C1C(=O)N(C2CCCCC2)C(=O)N(C2CCCCC2)C1=O [Daprodustat] | 0.831 (inactive)
16 | c1ccc([C@@H]2C[C@H]2NC2CCNCC2)cc1 [GSK-LSD1 (dihydrochloride)] | 0.955 (inactive)
17 | CCCC(=O)O[C@@H]1[C@@H](C)[C@@]2(O)[C@@H](C=C(CO)C[C@]3(O)C(=O)C(C)=C[C@@H]23)[C@@H]2C(C)(C)[C@]12OC(=O)CCC [Phorbol 12,13-dibutyrate] | 1.36 (inactive)

Row | SMILES | PARP1 L713F-nLuc/akaLuc ratio
18 | CC[C@@H](C(=O)[C@@H](C)[C@@H](O)[C@H](C)[C@@H]1O[C@@H]([C@@H](CC)C(=O)O)CC[C@@H]1C)[C@H]1O[C@]2(C=C[C@@H](O)[C@]3(CC[C@@](C)([C@H]4CC[C@](O)(CC)[C@H](C)O4)O3)O2)[C@H](C)C[C@@H]1C [Salinomycin (from Streptomyces albus)] | 0.553 (inactive)
19 | O=C(NO)c1cnc(NC2(c3ccccc3)CCC(F)(F)CC2)nc1 | 5.69 (active)
20 | O=C(NO)c1cnc(NC2(c3cccc(F)c3)CCCCC2)nc1 | 0.756 (inactive)
21 | COc1ccc2c(c1)C(c1ccc(Cl)cc1)=N[C@@H](CC(=O)O)c1nnc(C)n1-2 [I-BET762 carboxylic acid] | 0.834 (inactive)
22 | Cc1cc(O)cc(C)c1C=C1C(=O)N(Cc2ccccc2)C(=O)N(Cc2ccccc2)C1=O | 1.52 (inactive)
23 | C[C@@H]1C(=O)O[C@H]2[C@H](O)[C@@]34O[C@@H]5OC(=O)[C@H](O)[C@@]56[C@H](C(C)(C)C)[C@H](O)C(OC3=O)[C@]64[C@@]12O (stereo partly drawn) [Ginkgolide C] | 0.961 (inactive)
24 | COCC1(CO)C(=O)C2CCN1CC2 (stereo not drawn) | 1.09 (inactive)
25 | COc1c2c3c4c(c(OC)c(=O)c5c(O)cc(OC)c(c6c(OC)cc(O)c(c1=O)c63)c54)[C@@H](C(C)=O)[C@@](C)(O)C2 [Hypocrellin A] | 0.849 (inactive)
26 | CCc1c(C(=O)C(N)=O)c2c(OCC(=O)O)cccc2n1Cc1ccccc1 | 0.845 (inactive)
27 | CC(O)(CS(=O)(=O)c1ccc(F)cc1)C(=O)Nc1ccc(C#N)c(C(F)(F)F)c1 (stereo not drawn) [Bicalutamide] | 0.786 (inactive)
28 | Cn1cc(C2=C(c3cn(C4CCN(Cc5ccccn5)CC4)c4ccccc34)C(=O)NC2=O)c2ccccc21 | 1.12 (inactive)
29 | NCCCNCCSP(=O)(O)O [Amifostine] | 1.22 (inactive)
30 | Clc1ccc2c(N3CCNCC3)ccnc2c1 [7-Chloro-4-(piperazin-1-yl)quinoline] | 0.933 (inactive)
31 | COc1ccc2c(c[n+](C)c3c4cc5c(cc4ccc23)OCO5)c1OC [Chelerythrine (chloride)] | 0.843 (inactive)
32 | C/C=C(/C)C(=O)O[C@H]1[C@@H]2[C@H](C)C(=O)O[C@@H]2C[C@@H](C)[C@@H]2C=CC(=O)[C@]21C [Brevilin A] | 1.47 (inactive)
33 | O=C(O)CNC(=O)c1c(O)c2ccccc2n(Cc2ccccc2)c1=O | 1.76 (inactive)
